Bioassay records deposited in PubChem BioAssay by The Scripps Research Institute Molecular Screening Center.
pPAFAH inh = inhibitors of human plasma PAF acetylhydrolase (pPAFAH); Q13093; recombinant pPAFAH, FP-rhodamine probe fluorescence polarization; inhibition, % at 3.39 µM; actives 1.5% (n = 330,000);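 active means inhibition above the mean inhibition across the screen plus 3 SD, cut at about 25% in these data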;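 further: inhibitors block binding of the rhodamine activity-based probe so polarization drops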
PP5 inh = blocks human protein phosphatase 5 activity. P53041. purified PP5c, OMFP substrate fluorescence. inhibition, % at 6.7 µM. actives 0.18% (n = 320,000). AID 1987;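 active means inhibition above the campaign's mean inhibition across all tested compounds plus 3 SD, cut at about 9.5% in these data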
PAFAH1B3 inh = inhibitors of human PAFAH1B3; Q15102; recombinant PAFAH1B3, FP-rhodamine probe, fluorescence polarization; inhibition, % at 3.39 µM; actives 0.28% (n = 340,000); AID 492972;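 active means inhibition above the screen-wide average of all tested compounds plus 3 SD, cut at about 25% in these data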
Target sequence (Q15102 whole entry, looked up): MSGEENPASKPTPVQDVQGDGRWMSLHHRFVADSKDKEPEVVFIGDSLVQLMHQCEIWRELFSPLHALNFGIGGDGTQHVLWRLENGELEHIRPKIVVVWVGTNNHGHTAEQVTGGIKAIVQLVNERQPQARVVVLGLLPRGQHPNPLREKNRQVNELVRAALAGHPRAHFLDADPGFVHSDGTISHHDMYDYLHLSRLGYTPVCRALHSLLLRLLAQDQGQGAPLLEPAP
PAFAH1B2 FP inh = blocks human PAF acetylhydrolase 1b catalytic subunit 2; recombinant PAFAH1B2, FP-rhodamine activity probe, fluorescence polarization; inhibition, % at 3.39 µM; actives 1.2% (n = 340,000); AID 492953;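 active means inhibition above the mean of all tested compounds plus 3 SD, cut at about 24% in these data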
Target sequence (P68402 whole entry, looked up): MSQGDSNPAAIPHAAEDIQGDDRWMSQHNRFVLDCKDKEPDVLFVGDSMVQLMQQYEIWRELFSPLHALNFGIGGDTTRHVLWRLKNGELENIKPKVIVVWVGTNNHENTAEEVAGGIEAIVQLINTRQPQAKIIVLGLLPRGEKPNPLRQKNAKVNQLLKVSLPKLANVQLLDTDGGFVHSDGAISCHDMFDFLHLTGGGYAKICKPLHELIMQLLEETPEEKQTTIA
Fh CTSL1 inh = blocks F. hepatica cathepsin L1 in PFM18AAP counter-screen; recombinant F. hepatica cathepsin L1, Z-Leu-Arg-MCA fluorescence; inhibition, % at 5.96 µM; actives 0.49% (n = 300,000);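 active means inhibition above the mean of all tested compounds plus 3 SD, set per screening campaign, cut at about 17% in these data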
PAFAH2 FP inh = PAFAH2 (human) inhibition; Q99487; recombinant PAFAH2, FP-rhodamine activity probe, fluorescence polarization; inhibition, % at 3.39 µM; actives 0.99% (n = 340,000);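 active means inhibition above the mean over all tested compounds plus 3 SD, cut at about 30% in these data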;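 further: inhibitors block probe labeling of enzyme so polarization drops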
Each line names hits and unclear results; the compound was inactive in the other large screens. In the library only some 3% were active in any assay of this set; here they are far more common.

O=[N+]([O-])c1cccc(N/N=C/c2cc([N+](=O)[O-])ccc2O)c1	pPAFAH inh 27.7, PAFAH2 FP inh 39.5
N=C1S/C(=C\c2ccco2)C(=O)N1c1ccc2c(c1)OCO2	pPAFAH inh 31
Clc1ccc2ccc3cccnc3c2n1	none (no result: pPAFAH inh, PP5 inh, Fh CTSL1 inh)
Cc1cc(C)n(CC(O)Cn2c(C)c(C)c3ccccc32)n1 (configuration not stated)	Fh CTSL1 inh 19
CCOC(=O)N1CCN(C(=O)COC(=O)Cc2ccc(Cl)cc2)CC1	pPAFAH inh 34
NC(=S)N/N=C/c1ccc2cccc(OCc3ccccc3)c2n1	Fh CTSL1 inh 18
O=C1CCCN1c1ccc(S(=O)(=O)NCCOc2ccccc2)cc1	none
N=C1/C(=C\c2ccc(SCc3ccccc3)o2)C(=O)N=C2SC(CC(=O)N3CCOCC3)=NN12	pPAFAH inh 29.5
CS(=O)(=O)Nc1ccccc1C(=O)Nc1cccc(Cl)c1	none
O=C(O)CCn1cc(/C=C2\NC(=S)N(c3ccccc3)C2=O)c(-c2ccc(Br)cc2)n1	Fh CTSL1 inh 19
CCC[C@@H]1CCCO[C@@](C(=O)NCc2ccccn2)(C(F)(F)F)C1	PAFAH1B2 FP inh 30.1
N#Cc1c(NC(=O)C2CC=CCC2C(=O)O)sc2c1CCCCCC2 (configuration not stated)	PAFAH1B2 FP inh 45
COc1ccc(S(=O)(=O)N2CCOCC2)cc1NC(=O)Cc1coc2cc(C)c(C)cc12	none
CN(C)c1c([N+](=O)[O-])cc(N2C(=O)C=CC2=O)cc1[N+](=O)[O-]	none (no result: pPAFAH inh, PP5 inh, Fh CTSL1 inh)
Oc1ccc(-c2nc3ccc4ccccc4c3c3c2CCC3)cc1O	pPAFAH inh 33
CC(/C=C1\SC(=S)N(NS(=O)(=O)c2ccccc2)C1=O)=C\c1ccccc1	PAFAH1B2 FP inh 39
Cc1ccc(N=Nc2ccc3ccccc3c2O)cc1	PAFAH1B3 inh 52, PAFAH1B2 FP inh 86, PAFAH2 FP inh 35
N#CC1=C(S)N(c2ccccc2)C(c2ccc(-c3cc(Cl)ccc3Cl)o2)NC1=O (configuration not stated)	pPAFAH inh 36
CC(Oc1ccc(Br)cc1)C(=O)NCC(c1cccs1)N1CCOCC1 (configuration not stated)	PAFAH1B2 FP inh 26.5
Cc1ccc(S(=O)(=O)N2[C@@H](c3ccc(Br)cc3)C(C(=O)O)=CC[C@H]2c2ccc(Cl)c(Cl)c2)cc1	PAFAH1B2 FP inh 87.0 (no result: PP5 inh, Fh CTSL1 inh)
O=C(CCc1nnc(CCCc2ccccc2)o1)NCCc1ccccc1	PAFAH1B2 FP inh 24.4
CC(C)(C)C1CCC(N2CCN(c3ccccc3)CC2)CC1 (configuration not stated)	none
COc1ccc(/C=C2/CCC(CN3CCOCC3)C2=O)cc1 (configuration not stated)	none (no result: pPAFAH inh, PP5 inh, Fh CTSL1 inh)
N#CC1=C(S)N(c2ccccc2)C(c2cccs2)NC1=O (configuration not stated)	none
CCC(=O)Nc1cccc(C(=O)OCC(=O)c2ccccc2Cl)c1	PAFAH2 FP inh 41
COc1cc(C2Nc3c(F)cccc3C3C=CCC32)cc(Br)c1OC (configuration not stated)	none
O=c1ccc2ccc(Oc3ccc([N+](=O)[O-])cc3Cl)cc2o1	pPAFAH inh 30.4
CCN(CC)S(=O)(=O)c1ccc2c(c1)nc(CCC(=O)OCc1c(C)noc1C)n2C	none
CCN1C[C@@H]2[C@@H]3C(=O)N(C)C(=O)[C@@H]3[C@](Cc3ccccc3)(C1=O)N2C(=O)c1ccc(Cl)c(Cl)c1	none (no result: pPAFAH inh, PP5 inh, Fh CTSL1 inh)
Cc1ccc(S(=O)(=O)N(C)c2ccc(OCC(=O)Nc3ccc(C(=O)N(C)C)cc3)cc2)cc1C	none (no result: Fh CTSL1 inh)
O=C(NCC(=O)N(c1cccnc1)C(C(=O)NC1CCCC1)c1ccc(F)cc1)c1ccco1 (configuration not stated)	none (no result: PAFAH1B3 inh, PAFAH1B2 FP inh, PAFAH2 FP inh)
O=C(NCc1ccc(F)cc1)C1CCN(S(=O)(=O)c2ccc(Br)s2)CC1	PAFAH1B2 FP inh 25.3
CCOc1ccc(CCNC(=O)C2CC(=O)N(c3ccc4c(c3)OCCO4)C2)cc1OCC (configuration not stated)	none
O=c1ccc2ccc(OCCOc3cccc(Cl)c3)cc2o1	none
COc1cc([C@@H]2Oc3cc(C4Oc5cc(O)cc(O)c5C(=O)[C@H]4O)ccc3O[C@H]2CO)ccc1O (some centres not stated)	pPAFAH inh 35.3
O=C1CCCCN1CCCC(=O)N1CCCC(Nc2ccc(F)c(F)c2)C1 (configuration not stated)	none
CN(C)S(=O)(=O)c1ccc(Cl)c(NC(=O)COC(=O)/C=C/c2ccc3ccccc3n2)c1	none (no result: Fh CTSL1 inh)
COc1ccc(S(=O)(=O)N2CCCCCC2)cc1NC(=O)CN1C(=O)NC(C)(c2ccc(C)cc2)C1=O (configuration not stated)	none
N#CC1(C#N)CC(C=O)=C(N)C1(C#N)CC(=O)C12CC3CC(CC(C3)C1)C2 (configuration not stated)	PAFAH1B2 FP inh 31.1
Cc1cc(C(=O)Nc2c(C)nn(Cc3ccccc3Cl)c2C)no1	pPAFAH inh 26
Oc1ccc(Cl)cc1/C=C/c1ccc2cccc(O)c2n1	none (no result: pPAFAH inh, PP5 inh, Fh CTSL1 inh)
Cc1cccc(C2=NN(c3ccc(Br)cc3)[C@@H](C(=O)N3CCOC3=O)[C@@H]2c2ccccc2)c1	pPAFAH inh 29 (no result: PP5 inh, Fh CTSL1 inh)
Cc1ccc(S(=O)(=O)n2cnc3ccccc32)cc1	none
CC(C)(C)c1ccc2c(c1)OC(C(=O)N/N=C/c1ccc([N+](=O)[O-])o1)CO2 (configuration not stated)	pPAFAH inh 28.2 (no result: PAFAH1B3 inh, PAFAH1B2 FP inh, PAFAH2 FP inh)
CCc1cccc(Nc2cnn(C34C[C@@H]5C[C@@H](CC(CC(=O)O)(C5)C3)C4)c(=O)c2Cl)c1	PAFAH1B2 FP inh 32.3
CCc1noc(C)c1C(=O)OCC(=O)NCc1ccccc1	none (no result: Fh CTSL1 inh)
CC(Sc1nnc(-c2ccncc2)n1C)C(=O)Nc1nccs1 (configuration not stated)	none
CC(=O)c1ccc(NC(=O)C2C3CCC(C3)C2C(=O)O)cc1 (configuration not stated)	none
O=C(COC(=O)c1ccc(Cl)c([N+](=O)[O-])c1)Nc1ccccc1OC(F)F	pPAFAH inh 32
COCCCNC(=O)CN(c1ccc(F)cc1)S(=O)(=O)c1ccc2c(c1)OCCO2	none
O=C(COc1ccc(Br)cc1)Nc1ccc(N2CCOCC2)cc1N1CCOCC1	none (no result: Fh CTSL1 inh)
CC(=O)NC(Cc1c[nH]c2ccccc12)C(=O)OCC(=O)N1CCN(S(=O)(=O)c2ccc(Cl)cc2)CC1 (configuration not stated)	PAFAH1B2 FP inh 88.1 (no result: pPAFAH inh, PP5 inh, Fh CTSL1 inh)
CC(=O)NC(CCS(C)(=O)=O)C(=O)Nc1ccc(Cl)c(Cl)c1 (configuration not stated)	pPAFAH inh 27.3
CC(=O)Nc1ccc(S(=O)(=O)NC2(C(F)(F)F)NC(=O)N(c3ccc(C)cc3)C2=O)cc1 (configuration not stated)	none
Cc1ccc(S(=O)(=O)N2[C@@H](c3ccc(Cl)cc3)C(C(=O)O)=CC[C@H]2c2ccc(C(C)C)cc2)cc1	PAFAH1B2 FP inh 93.0
CC(C)CNC(=O)c1cc(=O)[nH]c2ccc(S(=O)(=O)Nc3ccc(F)cc3)cc12	pPAFAH inh 27.5
O=S(=O)(c1ccc(Br)cc1)N1CCn2c(nc3ccccc32)C1	PAFAH1B2 FP inh 28.8
c1ccc(C[C@H]2CNCCN2CC2(c3ccccc3)CC2)cc1	none
